65 compounds from PubChem BioAssay AID624330 (Southern Research Specialized Biocontainment Screening …, 2012) can be followed below.

Each structure is given as a SMILES string. Among all 340,000 compounds or so, about 2,100 (0.62%) were called active. The list is a sample of the results. Potency and affinity values are given separately. Unmarked numbers belong to inactive results.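 The calls were made as follows: active = first-screen hits whose inhibition reached a set limit at any dose in the follow-up dose series; inconclusive = inhibition above the set first-screen limit but never retested; inactive = the rest.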

The target in this assay is Rac GTPase-activating protein 1 (Homo sapiens) (UniProt Q9H0H5). As to the kind of experiment: blockers of MgcRacGAP-driven Rac1 GTP hydrolysis – biochemical, ADP Hunter fluorescence, primary and confirmatory, confirmation (AID 624330).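 Also: fluorescence reports GDP produced by GAP-driven GTP hydrolysis.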 The following applies: MgcRacGAP-stimulated Rac1 GTP hydrolysis, at 30 µM, stronger effect = higher value, GST-tagged Rac1 F28L mutant substrate.
Sequence of Rac GTPase-activating protein 1 (Homo sapiens) (Q9H0H5 whole entry, looked up): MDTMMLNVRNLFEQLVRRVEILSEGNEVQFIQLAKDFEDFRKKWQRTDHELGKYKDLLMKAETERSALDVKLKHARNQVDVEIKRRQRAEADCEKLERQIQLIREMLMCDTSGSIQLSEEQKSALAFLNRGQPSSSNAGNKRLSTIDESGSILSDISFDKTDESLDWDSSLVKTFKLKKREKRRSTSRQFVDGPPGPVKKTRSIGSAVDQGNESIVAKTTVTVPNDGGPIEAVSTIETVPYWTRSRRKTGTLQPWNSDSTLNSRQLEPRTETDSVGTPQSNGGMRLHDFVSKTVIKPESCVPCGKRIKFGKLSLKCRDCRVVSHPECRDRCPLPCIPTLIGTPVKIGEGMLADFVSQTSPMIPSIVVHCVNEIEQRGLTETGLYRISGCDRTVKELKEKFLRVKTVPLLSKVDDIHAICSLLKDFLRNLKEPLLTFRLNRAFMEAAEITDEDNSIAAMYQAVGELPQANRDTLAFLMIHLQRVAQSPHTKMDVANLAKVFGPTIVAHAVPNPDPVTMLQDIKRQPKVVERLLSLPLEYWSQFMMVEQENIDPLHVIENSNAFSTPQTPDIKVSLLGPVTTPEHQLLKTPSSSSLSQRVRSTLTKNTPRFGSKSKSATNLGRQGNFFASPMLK
In the case of `CCN(CC)C(=O)[C@H]1C[C@H](CC(=O)NCCCN(C)C)C(=O)N2CCc3c([nH]c4ccc(Cl)cc34)[C@]12C`, the inhibition is 4.62%.
Turning to `O=C(NCc1ccccn1)C12CC3CC(CC(C3)C1)C2`, the inhibition is 3.08%.
In the case of `O=C(NCc1ccccn1)NC12CC3CC(CC(C3)C1)C2` it was 1.18%; in that of `COc1cc(OC)c(OC)cc1/C=C1/C(=O)N=C(N)N1C`, 0.61%.
The result for `CC(NC(=O)/C=C/c1ccco1)c1nc2ccccc2n1Cc1ccccc1F` (stereo not given) reads -6.08%; that for `O=c1c(-c2ccco2)[n+]([O-])c2ccccc2n1OCc1ccccc1`, 2.31%.
In the case of `Cc1c(Cl)cccc1NC(=O)CNCc1ccccc1F` it was 5.19%; in that of `O=C(CNCc1ccccc1Cl)Nc1ccccc1N1CCCCC1`, 28.3%; in that of `CCCCn1c(N)c(N(CCOC)C(=O)CSCc2ccc(C)cc2)c(=O)[nH]c1=O`, 3.5%.
On to `Cc1ccc(NC(=O)CN(C)S(=O)(=O)c2cccs2)cc1C`, for which the inhibition is 2.54%.
The result for `CCN=C1S/C(=C\c2sccc2C)C(=O)N1CC` reads 8.79%.
Regarding `CSc1ccccc1C(=O)NCc1ccc2c(c1)OCO2`, the inhibition is 3.84%.
As for `CC(C(=O)Nc1ccc2c(c1)OCO2)N(C)CC(=O)Nc1ccccc1Cl` (stereo not given), the inhibition is 6.56%.
In the case of `COc1ccc2c(c1)[nH]c1c(=O)n(/N=C/c3ccc(OC)c(COc4ccccn4)c3)cnc12` it was 6.37%.
The result for `CC(C)N1C(=O)S/C(=C/c2ccc(Sc3nc4ccccc4[nH]3)o2)C1=O` reads 12.6%; that for `CC(C)N1C(=O)S/C(=C\c2ccc(-c3ccc(Cl)c(C(=O)O)c3)o2)C1=O`, 14.4%.
In the case of `CCc1nc2ccccc2c(=O)n1NC(=O)c1c(O)c2ccccc2n(CC)c1=O` it was 11.3%.
With `CCn1c(COc2ccc(Cl)cc2)nnc1SCC(=O)Nc1ccc2c(c1)OCCO2`, the inhibition is 9.81%.
The result for `COc1cc(/C=C2/SC(=S)N(Cc3ccccc3)C2=O)ccc1O` reads 11.1%; that for `NC1=NC(=O)C(=Cc2ccccc2)S1`, -0.93%.
In the case of `COc1ccc(C2=NN(c3ccccc3)C(=O)/C2=C\c2ccc(O)c(OC)c2)cc1` it was 4.88%; in that of `COc1ccc(/C=C2\SC(c3ccc(C)cc3)=NC2=O)cc1OC`, -0.09%; in that of `COc1ccc(/C=C2\SC(N)=NC2=O)cc1`, 3.78%.
In the case of `O=C(CN1C(=O)S/C(=C\c2ccc(O)cc2)C1=O)c1ccccc1` it was 2.23%; in that of `COc1cc(/C=C2\SC(N)=NC2=O)ccc1OCC(=O)Nc1ccccc1C`, 1.31%.
On to `COc1ccc(/C=C2/SC(c3ccc(C)cc3)=NC2=O)cc1OC`, for which the inhibition was 11.7%.
In the case of `COc1ccc(N2CC(C(=O)Nc3nnc(SCC(=O)N4CCOCC4)s3)CC2=O)cc1` (stereo not given) it was 10.3%.
In the case of `CCCn1c(SCC(=O)Nc2cc(Cl)ccc2OC)nc(O)cc1=O` it was 4.2%; in that of `CCOC(=O)C(CC)Sc1nc2c(c(=O)[nH]c(=O)n2C)n1C/C=C(/C)Cl` (stereo not given), 13.4%.
The result for `CCc1cccc(NC(=O)CSc2nnc(Cc3ccc(OC)cc3)c(=O)[nH]2)c1` reads 6.26%.
`CC(=O)c1cccc(Nc2cc(C)nc3c(C)cc(C)cc23)c1`: the inhibition is 11%.
Turning to `CC(=O)Nc1cccc2c1C(=O)N(c1ccccc1C)C2=O`, the inhibition was 9.72%.
As for `Cc1ccnc(NC(=O)Cn2c(=O)oc3ccccc32)c1`, the inhibition is 6.21%.
In the case of `Cc1ccc(NC(=O)CN2C(=O)S/C(=C\c3cccn3C)C2=O)cc1` it was 2.72%; in that of `Cn1cccc1/C=C1\SC(=O)N(c2ccc(O)cc2)C1=O`, 0.13%.
In the case of `N/C(Cc1cccs1)=N\OC(=O)COc1ccc(Br)cc1` it was 0.69%.
In the case of `CSc1ccc(CN(C)CC(=O)NCc2ccccc2)cc1` it was 4.61%; in that of `COc1ccc(CNC(=O)CN(C)Cc2ccc(SC)cc2)cc1`, 9.14%; in that of `CN(CC(=O)NCc1ccc(F)cc1)Cc1cccc(Cl)c1`, 5.16%.
Take `COc1ccc(CNC(=O)CCOc2ccc(C(C)(C)C)cc2)cc1`: the inhibition was 4.83%.
The result for `Cc1cccc(NC(=O)C2(C)CC3c4ccccc4C2c2ccccc23)c1C` (stereo not given) reads 4.55%.
The result for `CC(C)(C)OC(=O)N[C@@H](Cc1ccccc1)C(=O)NCC1CCC(C(=O)N[C@@H](CC(=O)O)C(=O)O)CC1` (stereo not given in full) reads -2.85%; that for `COc1ccc(S(=O)(=O)N2CCN(C3CCN(Cc4ccccc4)CC3)CC2)cc1`, 8.39%; that for `CCOC(=O)N1CCC(N2CCN(S(=O)(=O)c3ccc(C)cc3)CC2)CC1`, 22.2%.
In the case of `O=S(=O)(c1ccc(Cl)cc1)N1CCN(C2CCN(Cc3ccccc3)CC2)CC1` it was 2.66%; in that of `O=S(=O)(c1ccccc1)N1CCN(C2CCN(Cc3ccccc3)CC2)CC1`, 9.41%; in that of `CCOC(=O)N1CCC(N2CCN(S(=O)(=O)c3ccc(OC)cc3)CC2)CC1`, 20.1%.
Consider `COc1ccccc1N1CCN(C2CCN(S(=O)(=O)c3ccc(C)cc3)CC2)CC1`, for which the inhibition is -5.5%.
The result for `COc1ccccc1N1CCN(C2CCN(S(=O)(=O)c3ccc4ccccc4c3)CC2)CC1` reads 4.9%.
In the case of `COc1ccc(S(=O)(=O)N2CCN(Cc3ccccc3)CC2)cc1` it was 5.15%.
In the case of `O=c1c2ccccc2nnn1CSc1ccccc1F` it was 8.16%.
`Cc1cccc(C(=O)NCC(=O)NC2CCC(C)CC2)c1` (stereo not given): the inhibition is 3.71%.
In the case of `O=C(CSc1c2c(nc3ccccc13)CCC2)N1CCCC1` it was 10.3%; in that of `Cc1ccn2cc(CCNC(=O)CC3CCCCC3)nc2c1`, 16%; in that of `O=C(c1cc(Cl)nc2ccccc12)N1CCCCC1`, 3.41%.
The result for `CCN(CC)c1ccc(C(=O)Nc2cccc(F)c2)cc1` reads 15.5%; that for `CCN(CC)c1ccc(C(=O)NNC(=O)CCl)cc1`, 9.55%; that for `Cc1ccc(-c2csc(NC(=O)c3ccccc3F)c2C(=O)O)cc1`, 5.32%.
The result for `COc1cccc(COC(=O)c2cc(S(=O)(=O)N3CCCCC3)ccc2N2CCOCC2)c1OC` reads -0.42%; that for `O=S(=O)(Cc1ccccc1)NCCc1ccc(F)cc1`, -2.46%; that for `COc1ccc(CC(=O)NCCN2CCOCC2)cc1`, -0.23%.
As for `COc1ccc(CCNCc2ccc(OCc3ccccc3)cc2)cc1`, the inhibition is -1.52%.
The result for `COc1ccc(CCNC(=O)C(=O)NCCCN2CCOCC2)cc1` reads 0.98%; that for `COc1ccc(CNS(=O)(=O)CCNCCc2ccccc2)cc1`, 6.36%.
Take `O=C(Cc1ccc(F)cc1)NCCc1ccccc1`: the inhibition was -3.3%.

One may read the inhibition as the change of the read-out against control, counted positive when it falls.
